The entries come from a sample that favours hits as a whole.
Cruzain Triton = qHTS Assay for Promiscuous and Specific Inhibitors of Cruzain (with detergent); purified cruzain, Z-FR-AMC fluorescence, 0.01% Triton; Potency, µM, for the others: max response, negative = inhibition, actives largely listed as inhibitors; actives 0.43% (n = 200,000); AID 1478, 2009;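 note: plate controls were neutral wells for no effect and buffer without enzyme for full effect; nearly all actives have a fitted effect of over 40% in size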
Target sequence (P25779 123-467 limits assumed): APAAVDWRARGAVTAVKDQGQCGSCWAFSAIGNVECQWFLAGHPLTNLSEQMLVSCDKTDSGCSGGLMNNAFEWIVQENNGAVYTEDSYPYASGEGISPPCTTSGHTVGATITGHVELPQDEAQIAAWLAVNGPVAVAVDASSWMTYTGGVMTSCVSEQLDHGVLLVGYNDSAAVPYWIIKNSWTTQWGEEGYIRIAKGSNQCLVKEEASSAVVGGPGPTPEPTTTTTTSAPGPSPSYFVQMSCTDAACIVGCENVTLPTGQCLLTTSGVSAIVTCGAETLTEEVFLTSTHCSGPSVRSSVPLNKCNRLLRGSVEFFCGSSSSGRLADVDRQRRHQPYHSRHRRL
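Detergent-containing arm of a paired screen for aggregation-based inhibition: 0.01% Triton X-100 present. Cruzain at 1.5 nM cleaved 2 uM Z-FR-AMC at pH 5.5 with 5 mM DTT; AMC fluorescence gain over 60 s measured activity.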
Cruzain inh noDet = qHTS Assay for Promiscuous and Specific Inhibitors of Cruzain (without detergent); Potency, µM, without a hit: max response, negative = inhibition, most hits filed as inhibitors; purified cruzain, Z-FR-AMC fluorescence, no detergent; actives 2.3% (n = 200,000); AID 1476, 2009;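 note: plate controls were enzyme without inhibitor for no effect and buffer without enzyme for full effect; nearly all actives have a fitted effect of over 40% in size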
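Detergent-free condition (0.00005% Triton X-100) in acetate buffer pH 5.5 with DTT. 1.5 nM enzyme and compound were pre-mixed 15 min, then 2 uM Z-FR-AMC substrate added; reaction progress from fluorescence change between first and third reads (60 s).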
NS1 function inh = qHTS Assay for Inhibitors of Influenza NS1 Protein Function | Potency, µM (series often up to 46.1 µM), without a hit: at the highest dose activity, positive = more growth | actives 0.4% (n = 270,000) | AID 2326, 2010; calls by dose curve; note: actives are rising curves; nearly all actives have a fitted effect of over 50% in size
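Recovery from NS1-induced slow growth read by OD600 in budding yeast switched to galactose assay medium (pH 6.0, -URA) at 1:100 dilution. Compound 23 nl per well; the matching strain lacking NS1 serves as control.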
Numbers without * were called inactive. Unless noted, calls come from the whole dose curve; as a rule, active = well fitted curve in the direction sought with a large enough effect; inconclusive = small, poorly fitted or top-dose-only effect, or another doubt; inactive = no such curve, though single readings can be large; an effect the other way counts as inactive or inconclusive. Potency is the fitted concentration of half-maximal effect.

CCc1ccc(/C=N/NC(=O)c2cc(-c3ccccc3OC)nc3ccccc23)s1 was read as Cruzain Triton -7.8%, Cruzain inh noDet -27.3% and NS1 function inh -4.5%.
`CCC(C)C(=O)Nc1nc(C)c(-c2csc(Nc3cc(OC)ccc3OC)n2)s1` (stereo not given) gave Cruzain Triton -5.6%, Cruzain inh noDet -19.8% and NS1 function inh 16.9%.
`COc1ccc(/C=C/c2nc(-c3ccccc3O)n[nH]2)cc1` gave Cruzain Triton -13.4%, Cruzain inh noDet 12.6µM* and NS1 function inh -13.7%.
`Cc1ccc(S(=O)(=O)Nc2ccccc2C(N)=O)cc1` gave Cruzain Triton 1.8%, Cruzain inh noDet -0.3% and NS1 function inh 4.1%.
COc1ccccc1-c1nnc(NC(=O)C(C)SC2=NCCS2)s1 (stereo not given) was read as Cruzain Triton -5.3%, Cruzain inh noDet 15.8µM* and NS1 function inh -68.9%.
For O=C(Nc1cccc(Cl)c1)Nc1nc(-c2ccc(Cl)cc2)cs1 the results were Cruzain Triton 1.4%, Cruzain inh noDet 10µM* and NS1 function inh -12.2%.
For N[C@H](C(=O)O)[C@@H]1[C@@H](C(=O)O)C1(F)F the results were Cruzain Triton 3.0% and Cruzain inh noDet 4.6%.
`CN(C)c1ncc2nc(-c3cc(F)cc(F)c3)c(=O)n(Cc3cccs3)c2n1` gave Cruzain Triton -0.2% and Cruzain inh noDet -0.4%.
COc1ccc(CNC(=O)Nc2cccc(Cl)c2)cc1 was read as NS1 function inh 1.0%.
`Cc1cccc(OCc2nnc(SCC(=O)N3c4ccccc4Sc4ccc(Cl)cc43)o2)c1` gave Cruzain Triton -1.8%, Cruzain inh noDet 12.6µM* and NS1 function inh 11.8%.
Screening COc1ccc(-c2noc(CNC(=O)c3ccc(OC)cc3OC)n2)cc1 returned Cruzain Triton -10.5% and Cruzain inh noDet 4.7%.
Cc1nc(NC(=S)NC(=O)COc2ccc(Cl)cc2)ccc1Br was read as Cruzain Triton 0.5%, Cruzain inh noDet inconclusive and NS1 function inh 15.1%.
For CCN(CC)c1ccc(-c2nn3c(-c4ccccc4OC)nnc3s2)cc1 the results were Cruzain Triton -9.1%, Cruzain inh noDet 28.6% and NS1 function inh -68.5%.
`COc1ccc(-n2nc(C(=O)Nc3cc(C)ccn3)c3c4ccccc4n(C)c3c2=O)cc1Cl` gave Cruzain Triton 0.0% and Cruzain inh noDet -1.6%.
`Cc1nc(NC(=O)c2ccc([N+](=O)[O-])cc2Cl)sc1C(=O)N(C)C` gave Cruzain Triton 15.8µM*, Cruzain inh noDet -13.6% and NS1 function inh -1.7%.
Screening Cc1nc2cnc(N3CCOCC3)nc2n(CCc2ccccc2)c1=O returned Cruzain Triton -1.0% and Cruzain inh noDet 11.1%.
For C[C@@H](C(=O)O)c1ccc(N2Cc3ccccc3C2=O)cc1 the results were Cruzain Triton -0.6% and Cruzain inh noDet 7.1%.
Screening Nc1ccn([C@H]2O[C@H](CO)[C@@H]3[O][Sn]([c]4ccccc4)([c]4ccccc4)[O][C@H]32)c(=O)n1 returned Cruzain Triton 1.8%, Cruzain inh noDet 5.5% and NS1 function inh -6.6%.
For Brc1cc2c(cc1-c1nc3ccccc3s1)OCO2 the results were NS1 function inh 0.7%.
Screening Cc1ccccc1-c1noc(-c2cc(C(C)C)[nH]n2)n1 returned Cruzain Triton -8.2% and Cruzain inh noDet 1.0%.
COc1cccc(-c2csc(N3CCN(S(=O)(=O)c4ccc(F)cc4)CC3)n2)c1 was read as Cruzain Triton -0.3%, Cruzain inh noDet 25.1µM* and NS1 function inh 0.7%.
O=C(O)CC1=C(O)C(=O)N(c2ccccc2)C1c1ccccc1 (stereo not given) was read as Cruzain Triton 1.0%, Cruzain inh noDet inconclusive and NS1 function inh inconclusive.
Screening Cc1cc(C)c(NC(=O)C2c3ccccc3Oc3ccccc32)c(C)c1 returned Cruzain Triton 4.4%, Cruzain inh noDet 12.6µM* and NS1 function inh 1.8%.
For Nc1nc(NCc2ccccc2)nc(Nc2ccc(F)cc2)c1[N+](=O)[O-] the results were Cruzain Triton -4.4%, Cruzain inh noDet 7.94µM* and NS1 function inh -1.4%.
For Cc1ccc(Cn2cc(/C=N/Nc3ccc([N+](=O)[O-])cn3)c3ccccc32)cc1 the results were Cruzain Triton -4.0%, Cruzain inh noDet 6.31µM* and NS1 function inh 10.3%.
COc1ccc(C2=C(C)C(=O)N(Cc3ccc(C(=O)Nc4cccc(F)c4)cc3)S2(=O)=O)cc1 was read as Cruzain Triton -15.9% and Cruzain inh noDet inconclusive.
`COc1cccc(-c2cn3c(n2)sc2cc(C(=O)NCCCc4ccccc4)ccc23)c1` gave Cruzain Triton -4.0% and Cruzain inh noDet 7.6%.

Compound activity as filed in PubChem BioAssay.
